Among the data in PubChem BioAssay are z-score values, retold here.

Assay [1] is described as follows: compound effects on lung adenocarcinoma cell viability – A549, calcein-AM fluorescence, 48 h, basal, profiling panel (AID 1162). The note with it: higher = more signal.
Assay [2] is described as follows: compound effects on differentiated 3T3-L1 adipocyte viability – cell-based, 3T3-L1 adipocytes, calcein-AM fluorescence, 48 h, basal, profiling panel (AID 1163). As to conditions: 3T3-L1 adipocytes viability, higher = more signal.
The nature of assay [3]: compound effects on hepatocellular carcinoma cell viability – HepG2, calcein-AM fluorescence, 48 h, basal, profiling panel (AID 1164). As to conditions: higher = more signal.
A short description of assay [4]: compound effects on multiple myeloma cell viability – MM1S, calcein-AM fluorescence, 48 h, basal, profiling panel (AID 1165).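 Further: viability of MM1S multiple myeloma cells under basal unstimulated conditions.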 The note with it: higher = more signal.
Assay [5] can be described thus: calcein-AM signal in unstimulated myeloma cells – cell-based, calcein-AM fluorescence, 48 h, PK04 Diversity Set, profiling panel (AID 1166).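 Further: cells grown under basal conditions without added stimulus.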 The note with it: RPMI8226 myeloma viability, higher = more signal.
Assay [6] is described as follows: JC-1 mitochondrial signal, unstimulated HepG2 cells – cell-based, JC-1 fluorescence, 24 h, 100 nL compound, profiling panel (AID 1167). As to conditions: HepG2 mitochondrial potential, higher = more signal.
A short description of assay [7]: JC-1 mitochondrial signal, unstimulated adipocytes – cell-based, JC-1 fluorescence, 3T3-L1 adipocytes, 24 h, 100 nL compound, profiling panel (AID 1168). As to conditions: JC-1 mitochondrial fluorescence, higher = more signal, called active from +8 up or from −8 down.
Assay [8] can be described thus: JC-1 mitochondrial signal, unstimulated myeloma cells – cell-based, JC-1 fluorescence, RPMI8226, 24 h, 100 nL compound, profiling panel (AID 1169). As to conditions: JC-1 mitochondrial potential fluorescence, higher = more signal.
Assay [9] can be described thus: JC-1 mitochondrial signal, unstimulated MM1S myeloma – cell-based, JC-1 fluorescence, 24 h, 100 nL compound, profiling panel (AID 1170). As to conditions: MM1S mitochondrial potential, higher = more signal.
Assay [10] can be described thus: resazurin metabolic signal in A549 cells – cell-based, resazurin fluorescence, 24 h, PK04 Diversity Set, profiling panel (AID 1171). The note with it: A549 viability, higher = more signal, called active from +8 up or from −8 down.

The structures appear in SMILES notation. Calls of active or inactive are those of the source.
Further: test concentration not given here.

As to `CCc1cc2c(nc1CC)CCN(CCC(C)=NOC(C)CN1CCCCc3nc(C)c(C)cc31)C2` (stereo not given), the z-score in assay [1] is 0.115; in assay [2], 0.97; in [3] it was 0.101; in assay [4] it was -2.89; in [5], -0.51; in assay [6], 6.12. For the same molecule, the z-score was -1.02 (inactive) in assay [7], -0.39 in assay [8], -0.104 in assay [9] and 0.639 (inactive) in assay [10].

Consider `O=C1[C@H]2[C@H]3[C@H](O)[C@H](O)CC(=NOC[C@@H](O)COCc4ccco4)[C@@H]3CC[C@H]2C(=O)N1Cc1ccccc1`, for which the z-score is -0.355 in assay [1]; -0.886 in assay [2]; -0.297 in assay [3]; 0.727 in assay [4]; 0.693 in assay [5]; -0.083 in assay [6]. Further, the z-score is -0.278 (inactive) in assay [7], -0.271 in assay [8], -0.782 in [9] and 1.06 (inactive) in [10].

As for `CCN1C(=O)[C@H]2[C@H]3[C@H](O)[C@H](O)CC(=NO[C@@H](C)c4cc(-c5c(C)cc(C)cc5C)no4)[C@@H]3CC[C@H]2C1=O`, the z-score in assay [1] is 0.165; in assay [2] it was 0.335; in [3], -0.401; in assay [4] it was -0.807; in assay [5] it was -1.14; in [6] it was -1.38. The z-score in assay [7] was -3.4 (inactive); in assay [8] it was 0.473; in assay [9], -0.176; in [10], 0.296 (inactive).

With `CCN(CC)CC(O)CN1CCCCc2nc(C)c(C)cc21` (stereo not given), the z-score in assay [1] is -0.0127; in [2], -0.054; in assay [3], 0.776; in assay [4] it was 0.288; in assay [5], 0.378; in [6], 0.68. In addition, the z-score in assay [7] was 0.109 (inactive); in assay [8], 0.316; in assay [9] it was -0.989; in assay [10] it was 0.985 (inactive).

With `CCOC(=O)[C@H](CC(C)C)NC(=O)CCC1CC(OC(=O)NCc2ccc3c(c2)OCO3)CC2(CCCC(COC(=O)NCCOc3ccccc3)O2)O1` (stereo not given in full), the z-score in assay [1] was -0.253; in assay [2], -0.36; in [3] it was -1.78; in assay [4], -2.19; in assay [5], -1.43; in [6] it was -1.66. The z-score was 0.278 (inactive) in assay [7], -0.879 in [8], -0.0386 in assay [9] and 0.494 (inactive) in [10].

`CC(=O)OC[C@H]1O[C@@H](ON=C(C)CCN2CCCCc3nc(C)c(C)cc32)[C@H](OC(C)=O)[C@@H](OC(C)=O)[C@@H]1OC(C)=O`: the z-score is -1.33 in assay [1]; 1.58 in [2]; -0.716 in assay [3]; 0.224 in assay [4]; -2.19 in assay [5]; 0.203 in [6]. Also, the z-score in [7] was 0.327 (inactive); in [8], -0.832; in [9], -0.411; in assay [10] it was -0.101 (inactive).

As to `COC(=O)CC=C[C@@H](C)[C@@H](C=NOC(C)CN1CCCCc2nc(C)c(C)cc21)OC` (stereo not given in full), the z-score is -0.165 in assay [1]; -0.213 in assay [2]; -0.0272 in [3]; -1.74 in assay [4]; -0.444 in assay [5]; -0.254 in assay [6]. Besides, the z-score in assay [7] was -0.142 (inactive); in [8] it was -0.497; in assay [9] it was 0.444; in assay [10], 0.0399 (inactive).

With `CCOC(=O)[C@H](CC(C)C)NC(=O)CCC1CC(OC(=O)NCc2ccc3c(c2)OCO3)CC2(CCCC(COC(=O)NCCOC)O2)O1` (stereo not given in full), the z-score is 0.0414 in assay [1]; -0.453 in [2]; -0.0998 in assay [3]; -0.418 in assay [4]; 0.457 in [5]; 0.11 in [6]. Moreover, the z-score in assay [7] is 0.65 (inactive); in assay [8] it was 0.413; in [9], -0.359; in assay [10] it was 0.689 (inactive).

Turning to `CCN1C(=O)[C@H]2[C@H]3[C@H](O)[C@H](O)CC(=NNC(=O)OCc4ccccc4)[C@H]3CC[C@H]2C1=O`, the z-score in assay [1] is -0.365; in [2], 0.888; in assay [3] it was -0.0764; in [4], -1.59; in assay [5], 0.507; in assay [6] it was -0.559. Further, the z-score is -0.978 (inactive) in assay [7], 0.083 in assay [8], 0.409 in [9] and -0.218 (inactive) in [10].

With `COC(=O)[C@H](C)NC(=O)CCC1CC(OC(=O)NCc2ccc3c(c2)OCO3)CC2(CCCC(COC(=O)NCc3ccccc3)O2)O1` (stereo not given in full), the z-score was 3.03 in assay [1]; -0.645 in assay [2]; 0.558 in [3]; -0.147 in assay [4]; 1.27 in assay [5]; 1.33 in [6]. In addition, the z-score is 0.552 (inactive) in assay [7], 0.195 in assay [8], -0.882 in assay [9] and 0.409 (inactive) in assay [10].

With `COC(=O)[C@@H]1CC[C@H](C)[C@@H](c2ccc(Br)cc2)N1C[C@H](O)CN=[N+]=[N-]`, the z-score in [1] was 0.128; in assay [2] it was 0.878; in assay [3], -0.671; in [4], 0.572; in assay [5] it was -0.878; in assay [6], -0.0153. Moreover, the z-score in assay [7] was -0.416 (inactive); in assay [8], -0.443; in [9], 0.75; in assay [10], -0.624 (inactive).

Regarding `CO[C@@H](C(C)C)[C@@H](C)C1OC(=O)CC1O` (stereo not given in full), the z-score in assay [1] was -0.729; in assay [2] it was -0.121; in assay [3] it was -0.349; in [4], 0.534; in assay [5], -0.908; in assay [6] it was -0.518. The z-score in assay [7] was -0.419 (inactive); in assay [8], -0.147; in assay [9], -0.0891; in assay [10] it was -0.196 (inactive).

On to `COc1ccc(COC(=O)NN=C2C[C@@H](O)[C@@H](O)[C@@H]3[C@@H]4C(=O)N(c5cccc(Oc6ccccc6)c5)C(=O)[C@@H]4CC[C@H]23)cc1`, for which the z-score in assay [1] was -0.777; in assay [2], 0.487; in assay [3] it was -0.634; in [4] it was 0.0646; in assay [5], -1.2; in assay [6], 0.89. Moreover, the z-score was -1.78 (inactive) in assay [7], 0.197 in [8], -1.73 in assay [9] and 1.29 (inactive) in assay [10].

Turning to `C#CCCCON=C1[C@H]2CCn3c(=O)n([C@@H](CC)c4ccccc4)c(=O)n3[C@H]2[C@H](O)[C@@H]2O[C@H]12`, the z-score is 0.0523 in assay [1]; 0.44 in [2]; -0.129 in assay [3]; -1.77 in assay [4]; -0.0952 in [5]; -0.696 in assay [6]. For the same molecule, the z-score in assay [7] was 0.123 (inactive); in assay [8] it was -0.547; in [9], -0.662; in assay [10], 0.43 (inactive).

As for `C[C@H]1CC[C@H]2C(=O)OC(COc3ccc(C(C)(C)C)cc3)CN2[C@@H]1c1ccc(Br)cc1` (stereo not given in full), the z-score is 2.19 in [1]; 0.193 in assay [2]; 0.349 in [3]; 0.793 in [4]; 0.253 in [5]; 0.745 in assay [6]. The z-score in assay [7] is -0.414 (inactive); in assay [8], 0.566; in assay [9] it was 0.855; in assay [10], 0.479 (inactive).

As for `C[C@H]1CC[C@@H](C(=O)O)N[C@@H]1c1cccc(N2CCCC2=O)c1`, the z-score in [1] is 0.594; in assay [2], -0.115; in [3] it was 0.652; in assay [4], 0.149; in [5], -1.12; in assay [6], 1.66. The z-score in assay [7] is 0.574 (inactive); in assay [8], 0.468; in [9] it was -0.436; in assay [10], 0.0065 (inactive).
